Experimental data taken from PubChem BioAssay AID1851 (National Center for Advancing Translational Sciences (NCATS), 2009).
The campaign covered roughly 16,000 compounds. About 5,800 (36%) were called active. Not shown: some 23% with an inconclusive outcome. Calls follow the shape of the dose curve; as a rule, active = well fitted curve in the direction sought with a large enough effect; inconclusive = small, poorly fitted or top-dose-only effect, or effect the other way; inactive = no such curve, though single readings can be large or run the other way. The list shows a part of the results.

Molecular target: Cytochrome P450 2C19 (Homo sapiens) (UniProt P33261)
Assay: Cytochrome panel assay with activity outcomes
Details: recombinant CYP, pro-luciferin dealkylation, luminescence, p450-cyp2c19; series mostly up to 57.1 µM
% is scaled to controls: 0 for no effect and ±100 for the full control effect.

Sequence of Cytochrome P450 2C19 (Homo sapiens) (P33261 whole entry, looked up): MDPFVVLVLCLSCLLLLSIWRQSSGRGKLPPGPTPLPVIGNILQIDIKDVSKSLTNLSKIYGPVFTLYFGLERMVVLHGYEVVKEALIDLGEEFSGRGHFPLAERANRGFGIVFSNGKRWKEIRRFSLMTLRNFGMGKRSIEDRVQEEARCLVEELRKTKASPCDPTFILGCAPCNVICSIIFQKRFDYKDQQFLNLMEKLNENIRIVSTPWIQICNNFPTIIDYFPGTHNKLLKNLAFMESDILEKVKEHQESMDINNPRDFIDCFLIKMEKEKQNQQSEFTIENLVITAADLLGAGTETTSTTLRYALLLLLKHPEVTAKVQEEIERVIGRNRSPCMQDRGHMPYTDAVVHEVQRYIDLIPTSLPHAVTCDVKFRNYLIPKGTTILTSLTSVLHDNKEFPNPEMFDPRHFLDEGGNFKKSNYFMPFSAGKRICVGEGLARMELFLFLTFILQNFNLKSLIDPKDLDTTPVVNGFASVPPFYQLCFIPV

AC50, active:
CC(=O)c1ccc(NC(=O)C(Cc2ccccc2)NC(=O)c2ccco2)cc1 (centres undefined) 15.8 µM
COc1ccccc1N1CCN(CCCCNS(=O)(=O)c2cccc3c(N(C)C)cccc23)CC1 0.501 µM
O=C(NC(=S)Nc1cccc(Cl)c1N1CCCCC1)c1cccs1 2.51 µM
O=C(CSc1nc2ccccc2c(=O)n1Cc1ccccc1)NCc1ccco1 0.708 µM
CNc1cc(CSC)nc(SCc2ccc(Cl)c(Cl)c2)n1 0.794 µM
CCOC(=O)CSC1=NC(=O)/C(=C\c2ccc(OC(C)=O)cc2)S1 15.8 µM
O=C(Cc1ccccc1I)Nc1ccccc1 6.31 µM
COc1ccc2c(Cl)c(-c3nnco3)sc2c1 7.94 µM
CCCSc1nc(NCc2ccco2)c2c3c(sc2n1)COC(C)(C)C3 7.08 µM
Brc1ccc(/C=C/C=N/Nc2nc3ccccc3s2)cc1 3.55 µM
Cc1cc(C=O)c(C)n1-c1ccc(NC2CCCC2)c([N+](=O)[O-])c1 6.31 µM
CCn1c2ccccc2c2cc(NC(=O)CSc3nnc(-c4ccc(OC)c(OC)c4)n3N)ccc21 7.94 µM
CCC(Sc1nc2cc3c(cc2c(=O)n1Cc1ccco1)OCO3)C(=O)Nc1cccc(OC)c1 (centres undefined) 7.08 µM
COc1cnc(-c2ccccn2)nc1Oc1ccc(Cl)c2ccccc12 14.1 µM
CCOC(=O)c1cc2sc(C)cc2n1CCCN1C(=O)c2ccccc2C1=O 3.98 µM
c1csc(CNc2ccnc(-c3ccc4c(c3)OCO4)n2)c1 5.01 µM
Cc1cccc(-n2nc([N+](=O)[O-])c(=NCc3cccnc3)n2O)c1 6.31 µM
CC1CC2=C(NC(=S)NC2c2ccc(F)cc2)/C(=C/c2ccc(F)cc2)C1 (centres undefined) 3.55 µM
Cn1c(CN2CCCCC2)nc2cc(NC(=O)c3ccc(Cl)cc3)ccc21 28.2 µM
CN(Cc1ccco1)c1ncnc2ccc(-c3ccccc3Cl)cc12 3.16 µM
CCOC(=O)c1c(NC(=O)Cn2nc([N+](=O)[O-])c(Br)c2C)sc2c1CCC(C)C2 (centres undefined) 8.91 µM
COc1ccc2[nH]cc(CCNc3ncnc4ccc(-c5ccccc5C#N)cc34)c2c1 2 µM
C=CCN(CC=C)CC(O)Cn1c2ccccc2c2ccccc21 (centres undefined) 0.562 µM
C=CC(C)(C)c1[nH]c2ccccc2c1C1=C(O)C(=O)C(c2c[nH]c3c(CC=C(C)C)cccc23)=C(O)C1=O 1.26 µM
O=[N+]([O-])c1cc(Cc2cc([N+](=O)[O-])c3cccnc3c2O)c(O)c2ncccc12 2.51 µM
COC(=O)CSc1nc(C)cc(C(F)(F)F)c1C#N 25.1 µM
CCOc1cc(CNCCO)c(Cl)cc1OCC(=O)NCCc1ccccc1 4.47 µM
CC(C)(C)C1CCc2c(C(=O)N/N=C/c3cccs3)csc2C1 (centres undefined) 6.31 µM
O=C(/C=C\NCC(=O)c1ccccc1)c1ccc(F)cc1 2 µM
CN(/C=C/C(=O)C(F)(F)F)Cc1ccccc1 8.91 µM
C/C(=N\OC(=O)c1ccc(F)cc1)c1nccs1 17.8 µM
O=C(COc1ccc(Cl)cc1Cl)N/N=C/CCc1ccccc1 2 µM
COc1ccc2nc3c(c([Si](C)(C)C(C)(C)C)c2c1)Cn1c-3cccc1=O 2 µM

AC50, inactive:
COC(=O)N1CCC2(CCCN(c3ccc(-c4ccccc4)cc3)C2)CC1
CC[C@H]1C(=O)OC[C@H]1Cc1cncn1C
CC(=O)N1CCC2(CCCN(C(=O)Nc3cccc(F)c3)C2)CC1
COc1ccc(C(=O)Nc2ccc3c(c2)nc(CN2CCN(C(C)=O)CC2)n3C)cc1
Cc1ccc(C(=O)N/N=C\c2ccc[nH]2)cc1[N+](=O)[O-]
CC(C)SC(=N)N
CN(C)CC[C@H](c1ccc(Cl)cc1)c1ccccn1
Cn1ncc(Cl)c1C(=O)Nc1cccnc1
COc1cccc(Nc2ncc3nc(-c4ccc(F)cc4)c(=O)n(C)c3n2)c1
CCC(CC)C(=O)Nc1c2cnn(-c3ccccc3)c2nc(=O)n1-c1ccccc1
CCOC(=O)/C(C(N)=NCCCO)=C(/O)c1ccccc1
N#Cc1cccc(-c2nc3cnc(Oc4cccc(Cl)c4)nc3n(C3CC3)c2=O)c1
N[C@@H](C(=O)O)c1ccc(C(=O)O)c(O)c1
O=C(Nc1cccc(C(=O)Nc2ccc(S(=O)(=O)O)c3cc(S(=O)(=O)O)cc(S(=O)(=O)O)c23)c1)Nc1cccc(C(=O)Nc2ccc(S(=O)(=O)O)c3cc(S(=O)(=O)O)cc(S(=O)(=O)O)c23)c1
C[C@H](N)C(=O)O
COc1ccc(CN(CCN(C)C)c2ccccn2)cc1
CCC(Sc1ncccc1C(=O)O)C(=O)N1CCOCC1 (centres undefined)
O=C(c1cnccn1)N1CCC[C@@]2(CCN(c3ccccn3)C2)C1
CN(C)Cc1ccccc1-c1nc(NCc2ccccc2)c2ccccc2n1

activity, negative = inhibition, inactive:
N=C(N)C(N=Nc1ccccc1)C(=N)N (centres undefined) -2.71% [at 11.4 µM]
CC(C)N=C(N)/N=C(\N)Nc1ccc(Cl)cc1 -16.3% [at 25.6 µM]
CCO/C([O-])=N/c1c[n+](N2CCOCC2)no1 -25.7% [at 25.6 µM]
Cc1c(N(C)CS(=O)(=O)O)c(=O)n(-c2ccccc2)n1C 8.53% [at 25.6 µM]
Nc1cc(C(=O)O)[nH]c(=O)n1 35.4% [at 11.4 µM]
O=C(Nc1ccc2oc(=O)c(C(=O)O)cc2c1)Oc1ccccc1 18.7% [at 11.4 µM]
N[C@@](CC(=O)O)(Cc1ccccc1)C(=O)O 22.4% [at 11.4 µM]
CC(CO)(CO)N=Cc1cc(I)cc(I)c1O -13.1% [at 11.4 µM]
CC(C)CO/N=C1/C[C@@H](O)[C@@H](O)[C@@H]2[C@@H]3C(=O)N([C@@H](C)c4ccccc4)C(=O)[C@H]3CC[C@@H]12 7.13% [at 11.4 µM]
O=C(O)c1cc(-c2ccncc2)nc2ccccc12 15.6% [at 11.4 µM]
O=c1c(O)c(-c2ccc(O)c(O)c2)oc2cc(O)cc(O)c12 0.603% [at 25.6 µM]
Cc1cc(C)nc(SCCc2cccc[n+]2C)n1 66.4% [at 11.4 µM]
